A selection: hits, their analogues and other compounds. The true share with any hit is near 11%.
Tau fibril ThT – tau fibrillization inhibition (ThT binding); P10636; recombinant tau K18 P301L, heparin-induced fibrillization, ThT fluorescence; Potency, µM (top dose mostly 57.4 µM), most hits filed as inhibitors; 2.1% of 270,000 active; also: nearly all actives have a fitted effect of over 55% in size
Target sequence (P10636 561-689 P618L limits assumed): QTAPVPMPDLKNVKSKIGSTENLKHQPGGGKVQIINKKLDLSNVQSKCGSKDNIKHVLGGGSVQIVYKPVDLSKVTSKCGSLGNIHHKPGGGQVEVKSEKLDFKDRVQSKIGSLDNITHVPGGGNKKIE
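In this qHTS, human K18 P301L tau is incubated with compound and heparin for 6 hr at 37 C, and Thioflavin T fluorescence then reports fibril load.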
G9a block – blocks human histone lysine methyltransferase G9a; AID 504332; G9a H3K9 monomethylation, AlphaScreen, 2 h; Potency, µM (top dose mostly 102 µM), usual class: inhibitors; 8.8% of 350,000 active; Q96KQ7; also: nearly all actives have a fitted effect of over 75% in size
Target sequence (Q96KQ7 913-1193 limits assumed): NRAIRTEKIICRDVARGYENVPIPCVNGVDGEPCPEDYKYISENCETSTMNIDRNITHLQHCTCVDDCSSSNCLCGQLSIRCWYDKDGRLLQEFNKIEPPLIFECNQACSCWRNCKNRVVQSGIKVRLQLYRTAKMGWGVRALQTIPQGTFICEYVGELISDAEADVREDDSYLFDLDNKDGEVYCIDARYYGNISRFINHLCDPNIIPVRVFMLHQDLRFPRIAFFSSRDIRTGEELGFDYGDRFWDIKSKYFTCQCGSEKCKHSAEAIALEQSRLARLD
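Chemiluminescent proximity detection of H3K9 monomethylation, read after 10 min bead incubation in the dark. Reaction: 20 nM G9a, 500 nM biotin-H3K9 peptide, 20 uM SAM cofactor, 2 h, room temperature, following 15 min enzyme-compound preincubation.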
Tau fluor counter – counter-screen for tau fibril formation inhibitors; tau K18 P301L Alexa594 fluorescence, heparin fibrillization; Potency, µM (titrated, usually from 57.7 µM); 0.93% of 280,000 active; also: nearly all actives have a fitted effect of over 55% in size
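Human tau K18 P301L (15 uM unlabeled, 0.24 uM Alexa 594-labeled) in 100 mM sodium acetate pH 7 with 20 uM heparin, 6 hr at 37 C. ThT 30 uM added, 1 hr ambient; Alexa 594 FP and total fluorescence read at 555/632 nm.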
Sfp inh – inhibitors of Bacillus subtilis Sfp phosphopantetheinyl transferase. Q9F4F7. Biochemical Sfp PPTase activity, qHTS. Potency, µM, actives largely listed as inhibitors. 3.5% of 310,000 active. AID 1490;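 also: the enzyme is Sfp with the accession as filed and its product quenches rhodamine fluorescence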
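Step 1, compound plus 15 nM Sfp-PPTase, 15 min, room temperature. Step 2, add rhodamine-CoA (5 uM) and BHQ-2-YbbR (12.5 uM). Step 3, read 525/598 nm fluorescence at 0 and 30 min.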
Tau FP inhib – tau fibrillization inhibition (FP) | P10636 | K18 P301L tau heparin fibrillization, Alexa594 FP, 6 h | Potency, µM (top dose mostly 57.7 µM), actives largely listed as inhibitors | 0.39% of 280,000 active | AID 1468; also: nearly all actives have a fitted effect of over 55% in size
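K18 P301L tau (15 uM unlabeled/0.24 uM Alexa 594-labeled, final) + compound + heparin 20 uM final; 100 mM NaOAc pH 7; 6 hr 37 C; ThT 30 uM final added, 1 hr RT; FP ex 555/em 632 nm.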
FBPA coupling cs – counter-screen for Giardia aldolase inhibitors: coupling enzyme system. activity change, negative = inhibition, % at 58.2 µM, hits read low. 0.67% of 290,000 active. coupling enzyme system counterscreen, AmpLite Red fluorescence; in the data active = activity change below about -30%
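Fluorescence at 525 nm excitation and 598 nm emission measured inhibition of the coupled detection system without aldolase. Compounds (at 57.5 uM final) were preincubated 10 min at room temperature with coupling enzyme reagent before a 20 min substrate/AmpLite Red step.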
A number is an active result; i = inactive; ? = inconclusive; nt = no result shown; [ ] = dose if it differs, or a comment. Unless noted, calls follow the shape of the dose curve; as a rule, active = well fitted curve in the direction sought with a large enough effect; inconclusive = small, poorly fitted or top-dose-only effect, or another doubt; inactive = no such curve, though single readings can be large; an effect the other way counts as inactive or inconclusive.

SMILES	Tau fibril ThT	G9a block	Tau fluor counter	Sfp inh	Tau FP inhib	FBPA coupling cs
CCCC(=O)Nc1ccc(N2CCN(C(=O)CCC)CC2)cc1	?	50.1µM	i	i	i	i
O=C(CN1C(=O)C2CC=CCC2C1=O)Nc1ccc(OC(F)(F)F)cc1 (stereo not given)	nt	i	nt	nt	nt	nt
C=CCOC(=O)C1=C(C)NC(SCC(=O)Nc2ccc(C)c(Cl)c2)=C(C#N)C1c1ccco1 (stereo not given)	i	i	?	35µM	?	i
Cc1ccc(NC(=O)C(=O)NCC(c2ccc3c(c2)OCO3)N2CCOCC2)c(C)c1 (stereo not given)	i	i	i	nt	i	nt
COc1ccc(CNC(=O)CN2CCN(S(=O)(=O)c3cc(Br)ccc3Br)CC2)cc1OC	nt	50µM	nt	nt	nt	nt
CCn1c(N)c(C(=O)NCC2CCCO2)sc1=S (stereo not given)	35µM	i[12.7 µM]	i	18µM	?	i
CCn1c2ccccc2c2cc(CN3CCN(S(=O)(=O)Cc4ccccc4)CC3)ccc21	i	7.1µM	i	i	i	i
COc1cc(-c2n[nH]c(=S)n2-c2ccc(C)cc2)cc(OC)c1OC	i	nt	i	i	i	i
CCOC(=O)c1sc(N)c(C(=O)OC)c1C	i	i	i	i	i	i
O=C(CNc1ccc2ccccc2c1)N/N=C/c1cc2ccccc2nc1Cl	?	10µM	13µM[quencher]	i	i	i
Cc1ccc(CNC(=O)c2ccc3c(=O)n4c(-c5ccc(C)cc5)csc4nc3c2)cc1	i	i	i	i	i	i
Cc1nnc(SCC(=O)Nc2ccc(Br)cc2)[nH]c1=O	i	i	i	nt	i	nt
CCOC(=O)c1nn(-c2ccc(F)cc2)c2c1CC/C2=C/c1ccccc1	i	70.8µM	i	i	i	i
COc1ccc(NC(=O)CSCc2cc(=O)c3cc(Cl)ccc3[nH]2)cc1	i	i	i	nt	i	nt
COc1ccc(-c2[nH]c(-c3ccc(O)cc3)nc2-c2ccccc2)cc1	?	?	22µM[quencher]	nt	i	nt
Cc1cccn2c(=O)c(C=O)c(N3CCC4(CC3)OCCO4)nc12	i	i	i	i	i	i
COc1ccc(-n2c(C)cc(C(=O)Cn3nc(C(=O)O)c4ccccc4c3=O)c2C)cc1	i	?	i	i	i	i
Cc1cc(F)ccc1-n1nnc(C(N)=O)c1C	i	i	i	nt	i	nt
C=CCSc1nc2ccccc2n1C(=O)/C=C/c1cc(OC)c(OC)c(OC)c1	25.1µM	i	i	i	22.4µM	i
COc1ccc(NC(=O)CNc2cccc(C#N)c2)cc1Cl	i	i[12.7 µM]	?	i	i	i
CC(C(=O)Nc1cccc([N+](=O)[O-])c1)[n+]1ccccc1 (stereo not given)	22.4µM	nt	i[2.34 µM]	20µM	i	i
CCCCc1ccc(-n2c(Cc3cccs3)n[nH]c2=S)cc1	i	1.8µM	i	i	i	i
CC(=O)c1c(N2CCOCC2)nc(=O)n(-c2ccccc2)c1C	i	45µM	i	i	i	i
CN(C)c1ccc(NC(=O)C[n+]2ccccc2)cc1	nt	50.1µM	nt	i	nt	i
Cc1nnc(SCC(=O)N2N=C(c3ccc(Cl)cc3)CC2c2ccco2)[nH]c1=O (stereo not given)	?	?	i	50.1µM	i	i
SMILES	Tau fibril ThT	G9a block	Tau fluor counter	Sfp inh	Tau FP inhib	FBPA coupling cs
O=C(Nc1ccc(N2CCOCC2)cc1)C1(c2ccc(Cl)cc2)CCC1	i	45µM	i	i	i	i
S=C1NCCOCCOCCOCCN1	i	i	i	i	i	i
CC(=O)c1cccc(NC(=O)Nc2nnc(N3CCCC3)s2)c1	i	i	i	nt	i	nt
CC(=O)c1ccc(NC(=O)c2ccc3c(c2)N(Cc2cccc(Cl)c2)C(=O)c2ccccc2S3(=O)=O)cc1	i	i	?	nt	16µM	nt
CCN1CCN(c2cc(=O)n(-c3cc(Cl)ccc3C)c(=O)[nH]2)CC1	i	50µM	i	i	i	i
CC(Oc1ccc(F)cc1)C(=O)Nc1cc(S(=O)(=O)N2CCCCC2)ccc1N1CCOCC1 (stereo not given)	nt	13µM	nt	nt	nt	nt
O=C(Nc1oc2ccccc2c(=O)c1-c1ccc(Br)cc1)c1ccco1	nt	i	nt	i	nt	nt
Cc1cc(C)c(C)c(C(=O)c2ccccc2C(=O)O)c1C	i	nt	i	i	i	i
O=C(O)CN1C(=O)/C(=C\c2ccc(OC(=O)c3ccco3)cc2)SC1=S	nt	8.9µM	nt	45µM	nt	i
COc1cccc(NC(=O)CSCn2nnc3c(=O)[nH]c(Cc4ccc(F)cc4)nc32)c1	i	i	i	nt	i	nt
COc1ccc(C2/C(=C(/O)c3ccccc3)C(=O)C(=O)N2CCO)cc1 (stereo not given)	i	44.7µM	i	i	i	i
Cc1csc(=O)n1CCC(=O)OCC(=O)Nc1cccc(C#N)c1	nt	i	nt	nt	nt	nt
Cn1c2ccccc2c(=O)c2c(=O)n(-c3ccc(F)cc3)c(-c3cccs3)nc21	?	nt	i	i	i	i
Cc1cccc2sc(NNC(=O)c3ccc4c(c3)OCCO4)nc12	?	10µM	?	40µM	i	i
CO[C@]1(NC(=O)C(C(=O)O)c2ccc(O)cc2)C(=O)N2C(C(=O)O)=C(CSc3nnnn3C)COC21 (stereo not given in full)	i	i[2.33 µM]	i	i	i	i
COc1ccc(OCC(=O)N2CCC(n3nccc3NC(=O)C3CC3)CC2)cc1	nt	i	nt	i	nt	i
C=CCn1c(N)c(C(=O)N2CCOCC2)sc1=S	i	?	i	i	i	i
COc1ccc(NC(=O)CSc2ccc3c4c(cccc24)C(=O)c2ccccc2-3)cc1	?	i	?	40µM	i	i
CC(=O)C1=C(C)NC(SCC(=O)c2ccc(C)cc2)=C(C#N)C1c1ccco1 (stereo not given)	16µM	?	14µM[quencher]	i	?	i
CN1C(=S)SC(C)(NO)C1(C)C (stereo not given)	i	?	i	56.2µM	i	i
Fc1cccc(CNc2ncnc3ccc(-c4cccc(Cl)c4)cc23)c1	nt	i[12.7 µM]	nt	nt	nt	nt
NS(=O)(=O)Nc1ccccc1Br	nt	nt	nt	i	nt	i
CCOC(=O)C1=C(CN2CCCCC2)NC(=O)NC1c1ccc(OC)cc1 (stereo not given)	i	i	i	nt	i	nt
COc1ccc(S(=O)(=O)N2CCN(S(=O)(=O)c3ccc(OC)cc3)CC2)cc1	nt	i[12.7 µM]	nt	nt	nt	nt
CSCC[C@H](NC(=O)N1CCn2c1nc1ccccc12)C(=O)N[C@H](Cc1ccccc1)C(=O)O	nt	i[12.7 µM]	nt	i	nt	i
SMILES	Tau fibril ThT	G9a block	Tau fluor counter	Sfp inh	Tau FP inhib	FBPA coupling cs
O=C(CCN1CCc2ccccc2C1)c1ccc2c(c1)OCCO2	i	8.9µM	i	45µM	i	i
CC(=O)C(N=Nc1ccccc1)(Sc1nnc(-c2ccccc2)n1-c1ccccc1)C(=O)Nc1ccccc1 (stereo not given)	i	i	i	i	?	i
O=C(c1ccc(-c2ccc(Cl)cc2)o1)N1CCN(c2ccc([N+](=O)[O-])cc2Cl)CC1	?	?	i	i	i	i
CCNC(=S)NNC(=O)c1cc(-c2cccnc2)nc2ccccc12	i	44.7µM	i	i	i	i
O=C(Nc1nnc(CC2=CCCCC2)s1)c1cccs1	i	i[12.7 µM]	i	i	i	i
N#C/C(=C\c1ccc(-c2cccc([N+](=O)[O-])c2)o1)C(=O)Nc1nc(-c2cccs2)cs1	2µM	i	?	i	i	i
CCCC(=O)Nc1c(C(=O)OCC)[nH]c2ccccc12	i	i	i	i	i	i
